# Results reported in PubChem BioAssay (NCATS).
# Unmarked numbers belong to inactive results. Inconclusive results are not listed. A call without a number means that no potency is given here. Calls of active or inactive are those of the source. The call rests on the fitted dose curve; in most records, active means well fitted curve in the direction sought with a large enough effect; inconclusive means small, poorly fitted or top-dose-only effect, or another doubt; inactive means no such curve, though single readings can be large; an effect the other way counts as inactive or inconclusive.
# How the values were obtained:
# [1] = target: Cytochrome P450 3A4 (Homo sapiens) (UniProt P08684); test: qHTS Assay for Inhibitors and Substrates of Cytochrome P450 3A4 (AID 884); settings: recombinant CYP3A4, Luciferin-PPXE luminescence; series mostly up to 57.1 µM; further: nearly all actives have a fitted effect of over 50% in size; further: potency means the concentration at half of the fitted maximal effect
# Cytochrome P450 3A4 (Homo sapiens), sequence (P08684 whole entry, looked up): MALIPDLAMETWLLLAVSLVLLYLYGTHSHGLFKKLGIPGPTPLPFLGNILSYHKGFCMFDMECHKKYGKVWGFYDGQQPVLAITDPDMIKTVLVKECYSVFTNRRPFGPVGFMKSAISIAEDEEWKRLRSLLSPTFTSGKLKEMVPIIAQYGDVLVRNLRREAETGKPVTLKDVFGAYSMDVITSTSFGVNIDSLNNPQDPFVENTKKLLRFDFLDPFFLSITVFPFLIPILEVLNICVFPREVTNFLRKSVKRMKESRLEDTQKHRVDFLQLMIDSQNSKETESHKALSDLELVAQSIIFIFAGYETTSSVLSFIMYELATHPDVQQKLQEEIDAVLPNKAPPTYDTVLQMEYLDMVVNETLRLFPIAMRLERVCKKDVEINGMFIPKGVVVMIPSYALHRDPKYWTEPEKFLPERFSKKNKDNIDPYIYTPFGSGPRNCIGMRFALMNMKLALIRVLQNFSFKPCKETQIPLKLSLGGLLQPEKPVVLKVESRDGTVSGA
# In short: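 20 nM human CYP3A4 with 25 uM Luciferin-PPXE (at KM) in 200 mM KPO4, preincubated 10 min with compound; NADPH regeneration started a 60 min RT reaction. Luciferin detected by luminescence, normalized to 57 uM ketoconazole as full inhibition.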
# [2] = target: Cytochrome P450 3A4 (Homo sapiens) (UniProt P08684); test: qHTS Assay for Activators of Cytochrome P450 3A4 (AID 885); settings: recombinant CYP3A4, Luciferin-PPXE luminescence, 60 min; series mostly up to 57.1 µM; further: nearly all actives have a fitted effect of over 65% in size; further: potency means the concentration at half of the fitted maximal effect
# In short: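 Steps: enzyme/substrate mix dispensed; compound added, 10 min RT; NADPH regeneration solution added, 60 min RT; luciferin detection buffer stops reaction; 20 min later luminescence measured.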
# [3] = Confirmation and Secondary Assay for Modulators of Hemoglobin Beta Chain Splicing at IVS2 654 locus (AID 910); settings: HeLa EGFP-654 splicing reporter, GFP fluorescence, 48 h; series mostly up to 46.1 µM;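 further: per-well total GFP intensity by laser scanning cytometry after 2-day treatment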
# In short: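 HeLa cells stably carrying EGFP interrupted by mutant beta-globin IVS2-654 intron (CMV-driven) were treated with compound for 2 days at 37C; corrected splicing was scored as total peak GFP intensity per well (488 nm excitation, 500-520 nm emission).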
# [4] = Confirmation and Secondary Assay for Modulators of Hemoglobin Beta Chain Splicing at IVS2 705 locus (AID 930); settings: HeLa EGFP-705 splicing reporter, GFP fluorescence, 48 h; series mostly up to 46.1 µM;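 further: HeLa cells stably expressing the EGFP-705 splicing reporter; GFP fluorescence per well restored by corrected splicing of the IVS2-705 intron in EGFP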
# In short: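 Assay measures total GFP intensity per well in HeLa EGFP-705 cells after 2 days with compound; mis-splicing normally truncates EGFP, so fluorescence indicates corrected splicing.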
# [5] = target: Cytochrome P450 2C19 (Homo sapiens) (UniProt P33261); test: qHTS Assay for Inhibitors and Substrates of Cytochrome P450 2C19 (AID 899); settings: recombinant CYP2C19, luciferin-H EGE luminescence; series mostly up to 57.1 µM; further: nearly all actives have a fitted effect of over 60% in size; further: potency means the concentration at half of the fitted maximal effect
# Cytochrome P450 2C19 (Homo sapiens), sequence (P33261 whole entry, looked up): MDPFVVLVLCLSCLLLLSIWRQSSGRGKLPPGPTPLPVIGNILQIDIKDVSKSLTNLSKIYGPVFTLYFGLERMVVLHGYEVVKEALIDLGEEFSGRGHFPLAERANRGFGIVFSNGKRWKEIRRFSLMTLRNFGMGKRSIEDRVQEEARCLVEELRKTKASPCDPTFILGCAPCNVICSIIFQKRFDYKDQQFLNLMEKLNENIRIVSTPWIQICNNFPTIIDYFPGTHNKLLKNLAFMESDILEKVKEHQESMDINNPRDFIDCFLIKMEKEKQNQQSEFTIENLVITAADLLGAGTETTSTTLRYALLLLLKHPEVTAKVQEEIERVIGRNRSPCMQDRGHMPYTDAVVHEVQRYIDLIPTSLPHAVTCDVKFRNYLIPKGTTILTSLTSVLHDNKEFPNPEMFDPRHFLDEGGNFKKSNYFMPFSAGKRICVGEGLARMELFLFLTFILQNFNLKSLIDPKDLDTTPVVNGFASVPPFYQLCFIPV
# In short: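 In 50mM KPO4, the reaction held 5nM enzyme and KM-level (10uM) Luciferin-H EGE; it ran 60 min at 37C after NADPH regeneration and a 10 min compound preincubation. Luminescence values were scaled to 57uM ketoconazole as complete inhibition.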
# [6] = target: Alpha-galactosidase (Coffea arabica) (UniProt Q42656); test: Counterscreen for Glucocerebrosidase Inhibitors: qHTS Assay for Coffee Bean alpha-Galactosidase at pH 4.5 (AID 957); settings: purified coffee bean alpha-galactosidase, fluorogenic substrate; series mostly up to 76.9 µM
# Alpha-galactosidase (Coffea arabica), sequence (Q42656 whole entry, looked up): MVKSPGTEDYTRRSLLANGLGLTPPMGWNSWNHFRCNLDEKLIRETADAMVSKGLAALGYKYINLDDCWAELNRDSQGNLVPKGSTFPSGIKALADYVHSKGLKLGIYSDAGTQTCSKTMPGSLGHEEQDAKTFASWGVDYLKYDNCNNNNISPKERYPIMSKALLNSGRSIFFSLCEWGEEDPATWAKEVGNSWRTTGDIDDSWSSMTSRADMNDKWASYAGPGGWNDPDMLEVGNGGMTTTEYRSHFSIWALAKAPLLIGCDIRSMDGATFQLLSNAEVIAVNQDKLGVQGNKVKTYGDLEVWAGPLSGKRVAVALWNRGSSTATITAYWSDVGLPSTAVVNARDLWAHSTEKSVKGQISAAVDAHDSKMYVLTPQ
# In short: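 Coffee bean alpha-galactosidase 2 nM, substrate 4-MU-alpha-Gal 80 uM, pH 4.5 citrate/Tween-20, 20 min RT. Cpd titration 0.7 nM–77 uM. Stop pH 10, fluorescence 365/440 nm; Hill-equation AC50.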
# [7] = target: Alpha-galactosidase (Coffea arabica) (UniProt Q42656); test: Counterscreen for Glucocerebrosidase Inhibitors: qHTS Assay for Coffee Bean alpha-Galactosidase at pH 5.9 (AID 998); settings: coffee bean alpha-galactosidase enzyme assay; series mostly up to 76.9 µM
# In short: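 Green coffee bean enzyme (2 nM final) was incubated with compounds (0.7 nM–77 uM) and 4-methylumbelliferyl alpha-D-galactopyranoside (80 uM) in citrate buffer pH 5.9, 20 min at room temperature. High-pH stop; fluorescence 365/440 nm; AC50 from Hill fits.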
smiles,measurement,setting,value
COc1ccc(-c2oc3cc(OC)ccc3c(=O)c2O)cc1,Potency,[1],12.6 µM (active)
same,Potency,[2],inactive
CC1(C)C(=O)[C@@H]2OC2[C@@]2(C)C1CC(O)[C@]1(C)C2CC[C@@]2(C)C(c3ccoc3)OC(=O)C3OC312 (some centres undefined),Potency,[1],1 µM (active)
same,Potency,[2],inactive
same,Potency,[3],inactive
same,outcome,[4],inactive
CCC(C)C(=O)OC1C[C@@]2(C)C(c3ccoc3)OC(=O)CC23OC2(C)OC34C(OC(=O)C(C)C)[C@]3(O)C(OC(=O)C5(C)OC5C)[C@]5(C)CC3(O)[C@](C)(C5CC(=O)OC)C14O2 (some centres undefined),Potency,[1],2.51 µM (active)
same,Potency,[3],inactive
same,outcome,[4],inactive
O=C(OC1Cc2c(O)cc(O)cc2OC1c1cc(O)c(O)c(O)c1)c1cc(O)c(O)c(O)c1 (centres undefined),Potency,[1],20 µM (active)
same,Potency,[2],inactive
CC(=O)[C@]1(O)CC[C@@H]2[C@H]3C[C@@H](C)C4=CC(=O)CC[C@@]4(C)[C@H]3[C@@H](O)C[C@]21C,"activity change, positive = activation",[2],-33% [at 11.4 µM]
CCc1cc2c(nc1CC)CCN(CC/C(C)=N/OC)C2,"activity change, positive = activation",[2],-38.7% [at 11.4 µM]
CC1=C(CC[C@H](C)CO)O[C@@H]2C[C@@H]3[C@H]4CC[C@H]5C[C@@H](O)CC[C@]5(C)[C@@H]4CC(=O)[C@@]3(C)[C@@H]12,"activity change, negative = inhibition",[1],87.6% [at 11.4 µM]
same,Potency,[2],3.98 µM (active)
CC(=O)O[C@H]1CC[C@@]2(C)[C@@H](CC[C@H]3[C@H]2CC(=O)[C@@]2(C)[C@@H]3C[C@H]3CC(C)=CC(=O)[C@H]32)C1,"activity change, negative = inhibition",[1],295% [at 11.4 µM]
same,Potency,[2],2 µM (active)
O=C1c2ccccc2-c2cc([N+](=O)[O-])c([N+](=O)[O-])cc21,Potency,[1],0.501 µM (active)
same,"activity change, positive = activation",[2],-119% [at 11.4 µM]
same,Potency,[5],0.398 µM (active)
C=CCc1cc(OC)c2c(c1OC)OCO2,Potency,[1],7.94 µM (active)
same,Potency,[2],inactive
same,Potency,[3],inactive
same,outcome,[4],inactive
C=C(CO)C1Cc2c(ccc3c2OC2COc4cc(OC)c(OC)cc4C2C3=O)O1 (centres undefined),Potency,[1],31.6 µM (active)
same,Potency,[2],inactive
CN1[C@@H]2CC[C@H]1CC(NC(=O)c1nn(C)c3ccccc13)C2 (some centres undefined),Potency,[1],inactive
same,outcome,[6],inactive
same,outcome,[7],inactive
CN(C)C1C(=O)C(C(N)=O)=C(O)[C@@]2(O)C(=O)C3=C(O)c4c(O)cccc4[C@](C)(O)C3C(O)C12 (some centres undefined),Potency,[1],inactive
same,Potency,[3],inactive
same,outcome,[4],inactive
CC(=O)Oc1ccc(/C=C/c2cc(OC(C)=O)cc(OC(C)=O)c2)cc1,Potency,[1],10 µM (active)
same,Potency,[2],inactive
same,Potency,[3],inactive
same,outcome,[4],inactive
CC(C)CCCC1(C)C=Cc2c(O)c3c(c(CCC(C)C)c2O1)OC12C(CC4CC1C(C)(C)OC2(CCC(C)C(=O)O)C4O)C3=O (centres undefined),Potency,[1],inactive
same,Potency,[3],inactive
same,outcome,[4],inactive
C[C@@]12CC[C@@H]3[C@@H](CC[C@H]4C[C@@H](O)CC[C@]43C)[C@H]1CC[C@@H]2c1cc(C(F)(F)F)n[nH]1,"activity change, negative = inhibition",[1],103% [at 11.4 µM]
same,Potency,[2],2.51 µM (active)
same,Potency,[5],2.51 µM (active)
CC(=O)c1c(O)c(C)c(O)c2c1OC1=CC(=O)C(C(C)=O)C(=O)C12C (centres undefined),Potency,[2],inactive
COc1cc2c(cc1OC)[C@@H]1C(=O)c3ccc(OC)c(CC=C(C)C)c3OC1CO2 (some centres undefined),Potency,[1],3.16 µM (active)
same,Potency,[3],inactive
same,outcome,[4],inactive
COc1cc2c(cc1OC)C1C(=O)c3c(cc4c(c3O)C=CC(C)(C)O4)OC1CO2 (centres undefined),Potency,[1],15.8 µM (active)
same,Potency,[2],inactive
c1ccc(CN2CCC3(CCc4ccccc43)CC2)cc1,Potency,[1],inactive
same,Potency,[5],2.51 µM (active)
COC(=O)NC/C=C\c1nc(CC/C=C\C(=O)O[C@H]2C[C@H]3CC(=O)O[C@@H](/C=C\CC(C)C)C[C@@H]4CC[C@H](C)[C@H](C[C@@H](OC)C[C@H](C2)O3)O4)co1,Potency,[1],5.01 µM (active)
same,"activity change, positive = activation",[2],-81.2% [at 11.4 µM]
same,"activity, negative = inhibition",[5],68.9% [at 11.4 µM]
CCCCCCCCCCCCCC(=O)OC1C(C)[C@@]2(O)C(C=C(CO)C[C@]3(O)C(=O)C(C)=C[C@H]23)[C@@H]2C(C)(C)[C@]12OC(C)=O (some centres undefined),Potency,[1],inactive
same,Potency,[3],inactive
same,outcome,[4],inactive
CC(C)c1cccc(O)c(=O)c1,Potency,[2],inactive
CC(=O)OC1CC[C@@]2(C)C3CC(=O)[C@]4(C)C(C(C)=O)=CCC4C3CC[C@H]2C1 (some centres undefined),Potency,[1],inactive
same,Potency,[2],5.01 µM (active)
